Experiment [1] addresses CCAAT/enhancer-binding protein beta (Homo sapiens) (UniProt P17676). Nature of the experiment: ATG_C_EBP_CIS: Attagene CIS-FACTORIAL HepG2 Assay for human CCAAT/Enhancer Binding Protein (C/EBP) beta (AID 2282927). To be noted: HepG2 Attagene cis-factorial transcription factor reporter; actives raise or lower the signal. The method, boiled down: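 Following a 24 h incubation with test chemical, transfected HepG2 cells yielded RNA whose reporter transcripts were quantified by RT-PCR and fluorescent capillary electrophoresis, with DMSO serving as baseline for bidirectional fitting.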

A short description of experiment [2]: ATG_DR4_LXR_CIS: Attagene CIS-FACTORIAL HepG2 Assay for human Liver X Receptor (LXR), DR4 submotif (AID 2282929). To be noted: HepG2 Attagene DR4 cis-reporter, mRNA transcription; actives raise or lower the signal. The method, boiled down: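 After transient transfection with multiplexed cis-promoter reporter units, HepG2 cells received test chemicals for 24 h. Reporter mRNA induction, detected by fluorescence after RT-PCR and capillary electrophoresis, was scored relative to DMSO.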

Experiment [3] in a line: ATG_AP_2_CIS: Attagene CIS-FACTORIAL HepG2 Assay for human Activator Protein 2 (AP-2) (AID 2282932). To be noted: HepG2 AP-2 cis-reporter, Attagene transcription factor profiling; actives raise or lower the signal. The method, boiled down: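 Bidirectional curve fitting against DMSO was applied to reporter mRNA signals from HepG2 cells 24 h after dosing. Cis-promoter reporter units, transiently transfected, were read by RT-PCR plus capillary electrophoresis.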

Experiment [4] deals with Transcription factor E2F1 (Homo sapiens) (UniProt Q01094). Nature of the experiment: ATG_E2F_CIS: Attagene CIS-FACTORIAL HepG2 Assay for human E2F Transcription Factor 1 (AID 2282935). To be noted: HepG2 Attagene cis-reporter, E2F reporter RNA transcripts; actives raise or lower the signal. The method, boiled down: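 Multiplexed cis-reporter assay: HepG2, transient transfection, 24 h dosing, mRNA quantitation by labeled RT-PCR and CE.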

Experiment [5] in a line: ATG_E_Box_CIS: Attagene CIS-FACTORIAL HepG2 Assay for human Enhancer Box (E-box) (AID 2282936). To be noted: HepG2 E-box cis-reporter transcription, actives raise or lower the signal. Summed up: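 Multiplexed CIS reporter system in transiently transfected HepG2 cells measures native transcription factor activity. Reporter RNA after 24 h exposure is profiled by RT-PCR-capillary electrophoresis.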

The nature of experiment [6]: ATG_M_19_CIS: Attagene CIS-FACTORIAL HepG2 Assay for M19 Transcription Factor (Internal Marker) (AID 2282939). To be noted: HepG2 Attagene CIS-FACTORIAL M19 internal marker reporter; actives raise or lower the signal. The method, boiled down: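 Signals come from fluorescence of labelled reporter-specific PCR fragments resolved by capillary electrophoresis, following 24 h treatment of HepG2 cells transfected with cis-promoter reporter units; activity was fitted in both directions relative to DMSO.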

The nature of experiment [7]: ATG_GLI_CIS: Attagene CIS-FACTORIAL HepG2 Assay for human Zinc Finger Protein GLI1 (AID 2282945). To be noted: HepG2, Attagene cis-factorial reporter mRNA, GLI element; actives raise or lower the signal. Summed up:
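HepG2 cells transiently transfected with cis-promoter multiplexed reporter units report endogenous transcription factor activity. After 24 h chemical exposure, reporter mRNA was quantified by RT-PCR, 6-FAM labelling, HpaI digestion and capillary electrophoresis, with bidirectional fitting against DMSO.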

Experiment [8] in a line: ATG_ISRE_CIS: Attagene CIS-FACTORIAL HepG2 Assay for human Interferon Regulatory Factor 1 (IRF1) binding to an Interferon-Stimulated Response Element (ISRE) (AID 2282948). To be noted: HepG2 ISRE cis-reporter (Attagene), mRNA transcription readout; actives raise or lower the signal. The method, boiled down: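 Transfected HepG2 (multiple reporter transcription units, cis elements) dosed 24 h. RNA → oligo(dT) RT → PCR → 6-FAM primer extension → HpaI → CE. DMSO = negative control/baseline.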

The nature of experiment [9]: ATG_M_32_CIS: Attagene CIS-FACTORIAL HepG2 Assay for M32 Transcription Factor (Internal Marker) (AID 2282949).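 Further: background control marker of the multiplexed CIS panel rather than a real target.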 To be noted: HepG2 Attagene cis-factorial M32 reporter, mRNA; actives raise or lower the signal. Summed up:
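Fluorescent capillary electrophoresis peaks of HpaI-digested, FAM-labelled RT-PCR reporter products give the signal. Source: transiently transfected human liver HepG2 cells, 24 h after chemical dosing; bidirectional fitting against DMSO.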

Experiment [10] in a line: ATG_PXRE_CIS: Attagene CIS-FACTORIAL HepG2 Assay for human Pregnane X Receptor Element (PXRE) (AID 2282957). To be noted: HepG2 Attagene CIS-FACTORIAL PXRE reporter, mRNA; actives raise or lower the signal. The method, boiled down:
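Cis-element reporter mRNA in human hepatoma HepG2 cells is measured 24 h post-dosing by RT-PCR, primer-extension labeling and capillary electrophoresis; gain or loss of signal is fitted relative to DMSO.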

Experiment [11] can be described thus: ATG_Sox_CIS: Attagene CIS-FACTORIAL HepG2 Assay for human SRY-box transcription factor (SOX) (AID 2282960). To be noted: HepG2 Attagene cis-factorial SOX reporter, mRNA; actives raise or lower the signal. Summed up: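 Using transiently transfected HepG2 cells, reporter transcription driven by cis elements was assessed 24 h after dosing. Signal was fluorescence of capillary-separated RT-PCR products, with DMSO defining baseline activity.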

Experiment [12] addresses Transcription factor Sp1 (Homo sapiens) (UniProt P08047). The experiment in a line: ATG_Sp1_CIS: Attagene CIS-FACTORIAL HepG2 Assay for human Specificity Protein 1 (Sp1) (AID 2282961). To be noted: HepG2 Sp1 cis-reporter transcription, actives raise or lower the signal. Summed up: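 After transient transfection of HepG2 cells with cis-promoter reporter units and 24 h chemical treatment, reporter transcripts were quantified by RT-PCR and capillary electrophoresis fluorescence. Gain- and loss-of-signal fitted against DMSO.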

The target of experiment [13] is Signal transducer and activator of transcription 3 (Homo sapiens) (UniProt P40763). The experiment in a line: ATG_STAT3_CIS: Attagene CIS-FACTORIAL HepG2 Assay for human Signal Transducer and Activator of Transcription 3 (STAT3) (AID 2282963). To be noted: HepG2, Attagene cis-factorial STAT3 reporter transcription; actives raise or lower the signal. The method, boiled down:
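Transcript-level reporter assay. HepG2 transient MRTU transfection, 24 h exposure, fluorescence detection after RT-PCR and CE; DMSO baseline.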

Experiment [14] is described as follows: ATG_TA_CIS: Attagene CIS-FACTORIAL HepG2 Assay for human TA Basal Promoter (AID 2282964). To be noted: HepG2 Attagene CIS-factorial TA basal promoter reporter; actives raise or lower the signal. Summed up:
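Fluorescence from labelled RT-PCR reporter fragments, separated by capillary electrophoresis, gives the signal. Cells: HepG2 transiently carrying multiple reporter units, 24 h chemical dosing. Gain or loss relative to DMSO.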

A short description of experiment [15]: ATG_TCF_b_cat_CIS: Attagene CIS-FACTORIAL HepG2 Assay for human T-Cell-Factor with beta-catenin (TCF/b-cat) (AID 2282965). To be noted: HepG2 TCF/beta-catenin cis-reporter transcription, actives raise or lower the signal. The method, boiled down:
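Using capillary electrophoresis as the read-out, labelled reporter cDNA fragments from transiently transfected HepG2 were sized and quantified. Exposure lasted 24 hours; activity in either direction was referenced to DMSO.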

A short description of experiment [16]: ATG_TAL_CIS: Attagene CIS-FACTORIAL HepG2 Assay for human TAL Basal Promoter (AID 2282966).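 Further: background control endpoint measuring basal TAL promoter reporter mRNA not a specific factor.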 To be noted: HepG2 Attagene cis-factorial TAL promoter reporter; actives raise or lower the signal. Summed up: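 In this cell-based multiplex, HepG2 liver cells bearing cis-promoter reporter constructs are dosed for 24 hours. Total RNA is reverse-transcribed and amplified, labelled fragments are sized by capillary electrophoresis, and signal changes are fitted bidirectionally versus DMSO.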

Experiment [17] has as its target X-box-binding protein 1 (Homo sapiens) (UniProt P17861). The experiment in a line: ATG_Xbp1_CIS: Attagene CIS-FACTORIAL HepG2 Assay for human X-box Binding Protein 1 (XBP1) (AID 2282972). To be noted: HepG2 XBP1 cis-element reporter, Attagene multiplex; actives raise or lower the signal. The method, boiled down: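 HepG2, transient MRTU transfection (cis-promoter driven), 24 h compound exposure. Total RNA → oligo(dT) RT → PCR → 6-FAM labeling → HpaI cut → CE. Bidirectional fit vs DMSO.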

In experiment [18] the target is Transcriptional activator Myb (Homo sapiens) (UniProt P10242). The experiment in a line: ATG_Myb_CIS: Attagene CIS-FACTORIAL HepG2 Assay for human Myeloblastosis (Myb) Proto-Oncogene Transcription Factor (AID 2282986). To be noted: HepG2 Attagene CIS-FACTORIAL Myb reporter transcription; actives raise or lower the signal. The method, boiled down:
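Multiplexed cis-reporter system in HepG2: transient transfection, 24 h treatment, mRNA readout by RT-PCR and capillary electrophoresis. Both increases and decreases are scored versus DMSO negative control.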

Experiment [19] deals with Myc proto-oncogene protein (Homo sapiens) (UniProt P01106). Nature of the experiment: ATG_Myc_CIS: Attagene CIS-FACTORIAL HepG2 Assay for human Myelocytomatosis (Myc) Proto-Oncogene Transcription Factor (AID 2282990). To be noted: HepG2, Attagene cis-reporter transcription factor activity; actives raise or lower the signal. Summed up:
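Multiplexed cis-reporter transcription in HepG2 cells after 24 h chemical treatment. Reporter mRNA measured by RT-PCR and capillary electrophoresis fluorescence; activity fitted bidirectionally against DMSO control.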

The nature of experiment [20]: ATG_Oct_MLP_CIS: Attagene CIS-FACTORIAL HepG2 Assay for human Octamer-Binding Transcription Factor (Oct) (AID 2282993). To be noted: HepG2 Attagene cis-factorial Oct reporter, mRNA; actives raise or lower the signal. The method, boiled down: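 HepG2, transient MRTU transfection, cis promoter elements; 24 h dosing; RT-PCR/CE fluorescence read-out of reporter mRNA; fit both directions vs DMSO.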

SMILES strings stand for the structures. The source made the active and inactive calls. How the source made its calls: active means hit-call score of the fitted dose curve at least 0.9, where 1 is the maximum; inactive means score below 0.9.

Sequence of CCAAT/enhancer-binding protein beta (Homo sapiens) (P17676 whole entry, looked up): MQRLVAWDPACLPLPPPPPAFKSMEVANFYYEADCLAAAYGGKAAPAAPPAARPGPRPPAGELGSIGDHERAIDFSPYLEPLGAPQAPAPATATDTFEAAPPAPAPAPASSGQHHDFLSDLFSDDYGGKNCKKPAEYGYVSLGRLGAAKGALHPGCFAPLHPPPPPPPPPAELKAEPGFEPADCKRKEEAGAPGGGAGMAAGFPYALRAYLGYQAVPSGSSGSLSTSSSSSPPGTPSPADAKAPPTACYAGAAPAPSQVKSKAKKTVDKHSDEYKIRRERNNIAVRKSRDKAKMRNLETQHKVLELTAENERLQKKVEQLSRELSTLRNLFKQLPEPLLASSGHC
Sequence of Transcription factor Sp1 (Homo sapiens) (P08047 whole entry, looked up): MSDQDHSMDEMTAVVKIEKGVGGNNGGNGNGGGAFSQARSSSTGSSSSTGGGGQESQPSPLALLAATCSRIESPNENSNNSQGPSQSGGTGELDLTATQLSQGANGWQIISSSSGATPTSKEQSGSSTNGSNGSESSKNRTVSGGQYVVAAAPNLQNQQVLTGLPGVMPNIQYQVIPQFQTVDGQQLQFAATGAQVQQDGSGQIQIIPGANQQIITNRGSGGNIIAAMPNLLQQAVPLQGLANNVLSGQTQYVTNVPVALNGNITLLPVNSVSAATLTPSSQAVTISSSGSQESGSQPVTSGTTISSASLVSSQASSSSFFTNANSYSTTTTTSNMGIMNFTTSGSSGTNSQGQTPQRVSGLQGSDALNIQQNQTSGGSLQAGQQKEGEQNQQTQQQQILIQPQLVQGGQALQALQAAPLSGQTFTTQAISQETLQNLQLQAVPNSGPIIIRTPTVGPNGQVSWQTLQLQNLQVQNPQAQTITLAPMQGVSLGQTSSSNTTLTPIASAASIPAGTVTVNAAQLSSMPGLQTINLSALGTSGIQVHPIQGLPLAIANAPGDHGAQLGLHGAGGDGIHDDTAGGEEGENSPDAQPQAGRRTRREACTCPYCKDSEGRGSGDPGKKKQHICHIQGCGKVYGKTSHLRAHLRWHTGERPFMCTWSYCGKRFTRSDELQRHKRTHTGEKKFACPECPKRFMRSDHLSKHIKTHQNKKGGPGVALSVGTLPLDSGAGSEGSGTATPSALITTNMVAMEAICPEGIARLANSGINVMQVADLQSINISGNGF
Sequence of Transcriptional activator Myb (Homo sapiens) (P10242 whole entry, looked up): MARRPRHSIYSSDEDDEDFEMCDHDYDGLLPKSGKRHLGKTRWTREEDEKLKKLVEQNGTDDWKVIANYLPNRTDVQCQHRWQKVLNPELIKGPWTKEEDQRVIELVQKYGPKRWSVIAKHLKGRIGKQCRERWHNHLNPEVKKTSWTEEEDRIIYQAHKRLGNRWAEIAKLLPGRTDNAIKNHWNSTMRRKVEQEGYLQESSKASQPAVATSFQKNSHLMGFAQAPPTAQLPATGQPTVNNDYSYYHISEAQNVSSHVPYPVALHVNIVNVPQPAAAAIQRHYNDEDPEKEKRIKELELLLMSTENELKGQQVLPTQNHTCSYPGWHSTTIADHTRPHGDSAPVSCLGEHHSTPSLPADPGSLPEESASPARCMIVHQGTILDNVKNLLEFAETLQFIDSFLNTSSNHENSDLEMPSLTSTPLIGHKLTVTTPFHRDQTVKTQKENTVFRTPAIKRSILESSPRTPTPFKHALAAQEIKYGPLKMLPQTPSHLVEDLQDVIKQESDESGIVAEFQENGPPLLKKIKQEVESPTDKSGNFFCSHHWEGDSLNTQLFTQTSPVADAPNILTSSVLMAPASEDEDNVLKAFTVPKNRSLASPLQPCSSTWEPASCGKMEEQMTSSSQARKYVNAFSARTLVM
Sequence of Myc proto-oncogene protein (Homo sapiens) (P01106 whole entry, looked up): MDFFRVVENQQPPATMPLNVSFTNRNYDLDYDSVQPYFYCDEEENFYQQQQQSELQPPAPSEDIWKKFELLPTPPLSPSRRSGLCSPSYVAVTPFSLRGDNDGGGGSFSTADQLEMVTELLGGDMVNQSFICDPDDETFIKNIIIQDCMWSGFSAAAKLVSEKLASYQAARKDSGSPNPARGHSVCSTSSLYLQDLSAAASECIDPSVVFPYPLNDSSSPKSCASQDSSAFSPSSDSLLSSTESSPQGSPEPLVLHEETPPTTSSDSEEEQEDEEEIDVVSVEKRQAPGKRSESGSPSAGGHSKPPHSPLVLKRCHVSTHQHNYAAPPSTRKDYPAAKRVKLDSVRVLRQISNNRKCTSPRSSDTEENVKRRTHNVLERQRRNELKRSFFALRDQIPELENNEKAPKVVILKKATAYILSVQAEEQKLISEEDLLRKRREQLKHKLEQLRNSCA
Sequence of X-box-binding protein 1 (Homo sapiens) (P17861 whole entry, looked up): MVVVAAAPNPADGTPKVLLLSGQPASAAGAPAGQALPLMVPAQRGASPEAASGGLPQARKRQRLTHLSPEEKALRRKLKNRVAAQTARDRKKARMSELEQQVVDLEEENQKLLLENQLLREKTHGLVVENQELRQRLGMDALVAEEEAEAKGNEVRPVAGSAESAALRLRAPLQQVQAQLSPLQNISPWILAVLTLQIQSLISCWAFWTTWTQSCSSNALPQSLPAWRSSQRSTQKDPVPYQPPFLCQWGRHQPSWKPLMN
Sequence of Transcription factor E2F1 (Homo sapiens) (Q01094 whole entry, looked up): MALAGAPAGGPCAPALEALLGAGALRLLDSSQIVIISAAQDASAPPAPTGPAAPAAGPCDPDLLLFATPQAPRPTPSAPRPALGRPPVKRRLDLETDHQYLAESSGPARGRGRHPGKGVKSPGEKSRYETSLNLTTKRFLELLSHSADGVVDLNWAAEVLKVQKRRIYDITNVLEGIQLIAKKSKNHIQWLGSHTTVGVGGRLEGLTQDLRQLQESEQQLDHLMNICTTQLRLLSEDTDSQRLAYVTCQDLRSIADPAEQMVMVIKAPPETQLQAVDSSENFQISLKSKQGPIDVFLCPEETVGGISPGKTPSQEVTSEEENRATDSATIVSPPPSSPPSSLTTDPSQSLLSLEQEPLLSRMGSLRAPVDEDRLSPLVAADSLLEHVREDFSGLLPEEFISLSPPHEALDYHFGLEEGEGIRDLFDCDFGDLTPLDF
Sequence of Signal transducer and activator of transcription 3 (Homo sapiens) (P40763 whole entry, looked up): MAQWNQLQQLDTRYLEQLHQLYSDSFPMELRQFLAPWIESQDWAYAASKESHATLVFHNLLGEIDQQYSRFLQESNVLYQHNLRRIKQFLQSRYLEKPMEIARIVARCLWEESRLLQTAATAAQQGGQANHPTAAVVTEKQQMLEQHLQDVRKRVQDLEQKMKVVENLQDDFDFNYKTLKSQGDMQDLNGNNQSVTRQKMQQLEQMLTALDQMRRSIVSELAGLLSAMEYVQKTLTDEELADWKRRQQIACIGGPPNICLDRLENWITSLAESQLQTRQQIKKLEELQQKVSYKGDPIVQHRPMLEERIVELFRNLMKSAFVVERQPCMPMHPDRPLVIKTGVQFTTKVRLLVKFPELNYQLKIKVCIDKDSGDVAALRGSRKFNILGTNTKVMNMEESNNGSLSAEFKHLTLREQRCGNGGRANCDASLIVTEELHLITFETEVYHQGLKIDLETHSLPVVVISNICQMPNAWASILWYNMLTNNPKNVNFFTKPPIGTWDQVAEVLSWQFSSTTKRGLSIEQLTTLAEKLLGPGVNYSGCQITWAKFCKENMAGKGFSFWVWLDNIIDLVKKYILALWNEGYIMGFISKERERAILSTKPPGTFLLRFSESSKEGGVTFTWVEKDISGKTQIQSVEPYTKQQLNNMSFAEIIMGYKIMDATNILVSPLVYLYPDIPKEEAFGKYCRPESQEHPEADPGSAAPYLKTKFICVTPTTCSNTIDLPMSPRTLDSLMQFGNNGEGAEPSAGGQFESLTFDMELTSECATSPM

One may read the AC50 as the concentration giving half of the maximal activity seen. Turning to `O=P1(NCCCl)OCCCN1CCCl` (stereo not given), the result in experiment [1], in experiment [2], in [3], in experiment [4], in experiment [5] and in experiment [6] was inactive. For the same molecule, the result in experiment [7], in [8], in experiment [9], in experiment [11], in experiment [12] and in experiment [13] was inactive. In addition, the call in experiment [14], in experiment [15], in [16], in experiment [17], in [18] and in [19] was inactive. In addition, the molecule was classed as inactive in [20]. In addition, in experiment [10], the AC50 was 50.2 µM (active).

Consider `Cc1ccc(C)c2ccccc12`, for which the outcome in experiment [1], in [2], in experiment [3], in experiment [4], in experiment [5] and in experiment [6] was inactive. The molecule was classed as inactive in experiment [7], in [8], in experiment [9], in experiment [11], in experiment [12] and in experiment [13]. The molecule was called inactive in [14], in [15], in experiment [16], in experiment [17], in experiment [18] and in [19]. In addition, in experiment [20], the molecule was classed as inactive. In addition, the AC50 in experiment [10] is 33.4 µM (active).

For `CCOP(=O)(OCC)Oc1ccc([N+](=O)[O-])cc1`, the outcome in [1], in [2], in experiment [3], in [4], in [5] and in experiment [6] was inactive. Also, the molecule was classed as inactive in [7], in [8], in experiment [9], in experiment [11], in experiment [12] and in experiment [13]. The outcome in experiment [14], in experiment [15], in experiment [16], in experiment [17], in [18] and in experiment [19] was inactive. Also, the result in experiment [20] was inactive. Besides, the AC50 in experiment [10] was 26.8 µM (active).

Consider `O=C1Nc2ccc(Cl)cc2C(c2ccccc2)=NC1O` (stereo not given), for which the outcome in [1], in [2], in experiment [3], in [4], in experiment [5] and in experiment [6] was inactive. In addition, the outcome in [7], in experiment [8], in [9], in experiment [10], in experiment [11] and in experiment [12] was inactive. The outcome in experiment [13], in experiment [14], in experiment [16], in [17], in [18] and in experiment [19] was inactive. Also, in [20], the call was inactive. Moreover, in experiment [15], the AC50 is 28.9 µM (active).

For the molecule `CCOP(O)OCC`, the result in experiment [1], in experiment [2], in experiment [3], in [4], in [5] and in [6] was inactive. Moreover, the molecule was classed as inactive in experiment [7], in experiment [8], in experiment [9], in experiment [11], in experiment [12] and in [13]. In addition, the call in experiment [14], in experiment [15], in [16], in experiment [17], in experiment [18] and in experiment [19] was inactive. For the same molecule, in experiment [20], the molecule was classed as inactive. The concentration at half-maximal activity (AC50) in experiment [10] is 30.1 µM (active).

Consider `CC(=O)c1cc2c(cc1C)C(C)(C)C(C)CC2(C)C` (stereo not given), for which the AC50 in experiment [1] is 108 µM (active); in experiment [2] it was 26.1 µM (active); in experiment [3], 158 µM (active); in experiment [6] it was 128 µM (active); in experiment [7], 75.5 µM (active); in experiment [10], 2.25 µM (active). The AC50 was 27.2 µM (active) in [12]; 168 µM (active) in experiment [15]; 66.6 µM (active) in experiment [17]; 55.9 µM (active) in [18]; 60.9 µM (active) in [19]; 64.3 µM (active) in experiment [20]. Besides, the call in experiment [4], in experiment [5], in experiment [8], in experiment [9], in experiment [11] and in [13] was inactive. The molecule was called inactive in experiment [14] and in [16].

Values taken from PubChem BioAssay (EPA / NIEHS).
